# Experimental data published in PubChem BioAssay (NCATS).
# Several values for one entry are separate records, joined by “and”; a condition that tells them apart may be missing. Equal values may be shown once. Unmarked numbers belong to inactive results. Inconclusive results are not listed. Where a call stands in place of a potency, no number is given. Activity calls are given as the source filed them. Unless noted, calls come from the whole dose curve; as a rule, active = well fitted curve in the direction sought with a large enough effect; inconclusive = small, poorly fitted or top-dose-only effect, or another doubt; inactive = no such curve, though single readings can be large; an effect the other way counts as inactive or inconclusive.
# Tests used:
# [1] = molecular target: 3',5'-cyclic-AMP phosphodiesterase 4B (Homo sapiens) (UniProt Q07343); test: qHTS Assay for Inhibitors of PDE-IV (AID 607; active = well fitted activation curve with a large enough effect in the main read-out, with a control signal flat, not every such curve was filed as active)
# How it was run: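 The readout is membrane depolarisation from a cAMP-sensing CNG channel, detected with a potential dye at ex 535/em 590. Cells were HEK293-derived (endogenous PDE-IV) at 1000 cells/well, titrated up to 22.9 uM final.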
# [2] = Cellular Toxicity (caspase-3) HepG2 (AID 654);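 note: cells exposed to compound for 16 hours before reading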
# How it was run: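 HepG2 cells (1500/well) were treated 16 h at 37 °C in complete medium, then caspase 3/7 activity was read by Caspase-Glo luminescence. Data were normalized to DMSO and 100 uM tamoxifen; AC50 came from Hill-equation fits of qHTS concentration-response.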
# [3] = Cellular Toxicity (caspase-3) Jurkat (AID 655);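 note: cells exposed to compound for 16 h at 37 °C before reading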
# How it was run: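 Luminescent caspase-3/7 readout (aminoluciferin substrate cleavage) in human T-cell leukemia Jurkat cells after 16 hr compound exposure. Concentration-response normalized to DMSO and 100 uM tamoxifen; AC50 by standard Hill equation.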
# [4] = Cellular Toxicity (caspase-3) HUV-EC-C (AID 656)
# How it was run: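 Luminescent caspase-3/7 activation (aminoluciferin substrate cleavage) in HUV-EC-C cells after 16 hr compound exposure, 37°C. Signal normalized to DMSO basal and 100 uM tamoxifen as 100%; AC50 from concentration-response fitted with the Hill equation.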
# [5] = Cellular Toxicity (caspase-3) SHSY5Y (AID 657)
# How it was run: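 Luminescent caspase-3/7 readout (aminoluciferin release) in SH-SY5Y cells after 16 h compound exposure in complete medium. Activity scaled between DMSO basal and 10 uM staurosporine as 100%; concentration-response fitted to Hill equation for AC50.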
# [6] = Cellular Toxicity (caspase-3) BJ (AID 658)
# How it was run: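 Readout: Caspase-Glo 3/7 luminescence increase in BJ cells after 16 hr treatment at 37 °C. Staurosporine and tamoxifen served as positive controls; AC50 values came from Hill modelling of data normalized to DMSO and 10 uM staurosporine.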
# [7] = Cellular Toxicity (caspase-3) MRC-5 (AID 659)
# How it was run: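 Concentration-dependent caspase 3/7 activation is measured in human normal lung fibroblasts (MRC-5) following 16-hour treatment. AC50 values come from standard Hill-equation modeling of luminescence normalized to DMSO and 10 uM staurosporine.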
# [8] = Cellular Toxicity (caspase-3) Mesangial (AID 660);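 note: cells exposed to compound for 16 h before the caspase read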
# How it was run: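 Human renal glomerular mesangial cells, 1000/well, 5 h at 37 C before 16 h compound treatment. Caspase-Glo 3/7 luminescence after 20 min; normalized to DMSO and 100 uM tamoxifen, AC50 from Hill fit.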
# [9] = Cellular Toxicity (caspase-3) SK-N-SH (AID 661)
# How it was run: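 Human SK-N-SH neuroblastoma cells, 1500/well, were exposed to compounds for 16 hours at 37 °C. Caspase-Glo 3/7 luminescence was normalized to DMSO (basal) and 10 uM staurosporine (100%), and AC50 came from a Hill fit.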
# [10] = Cellular Toxicity (caspase-3) H-4-II-E (AID 663);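 note: cells exposed to compound for 16 hr before readout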
# How it was run: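 Apoptosis induction is scored as increased luminescence from caspase 3/7 substrate cleavage in rat hepatoma H-4-II-E cells exposed to compound for 16 hr. Activity is scaled between DMSO and 100 uM tamoxifen.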
# [11] = Cellular Toxicity (caspase-3) N2a (AID 665);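 note: compound exposure lasted 16 h at 37 °C before readout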
# How it was run: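 Mouse N2a neuroblastoma cells, 1500 per well, treated 16 h at 37 °C in complete medium; caspase-3/7 activity by Caspase-Glo luminescence after 1 h. Normalized to DMSO and 10 uM staurosporine; AC50 from Hill fits.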
# [12] = Cellular Toxicity (caspase-3) NIH 3T3 (AID 666)
# How it was run: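 Mouse NIH 3T3 fibroblasts (1000/well) treated 16 h at 37 C; caspase-3/7 activity measured by Caspase-Glo 3/7 luminescence after 20 min. Normalized to DMSO and 100 uM tamoxifen; AC50 from Hill fits.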
# [13] = Cellular Toxicity (caspase-3) Renal Proximal Tubule (AID 667);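 note: cells exposed to compound for 16 hours at 37 °C before detection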
# How it was run: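 Luminescent caspase 3/7 signal from peptide-aminoluciferin cleavage measures apoptosis in freshly isolated rat kidney proximal tubule cells after 16 h compound exposure. Concentration-response data are normalized to DMSO and 10 uM staurosporine, and AC50 values come from Hill equation fits.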
# [14] = molecular target: Guanine nucleotide-binding protein G(i) subunit alpha-1 (Homo sapiens) (UniProt P63096); test: qHTS Assay for Inhibitors of RGS12 GoLoco Motif Activity (Green Fluorophore) (AID 879);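 note: negative values mean loss of peptide binding seen as reduced polarization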
# How it was run: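 Fluorescence polarization assay: 50 nM Gαi1 with 10 nM FITC-labeled RGS12 GoLoco peptide in 10 mM Tris pH 7.5, 150 mM NaCl, 0.1 mM GDP, 0.05% NP40, 10 min at room temperature with compound.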
# [15] = molecular target: Cytochrome P450 3A4 (Homo sapiens) (UniProt P08684); test: qHTS Assay for Inhibitors and Substrates of Cytochrome P450 3A4 (AID 884); note: series mostly up to about 57 µM; nearly all actives have a fitted effect of over 50% in size
# How it was run: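 20 nM human CYP3A4 with 25 uM Luciferin-PPXE (at KM) in 200 mM KPO4, preincubated 10 min with compound; NADPH regeneration started a 60 min RT reaction. Luciferin detected by luminescence, normalized to 57 uM ketoconazole as full inhibition.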
# [16] = Confirmation and Secondary Assay for Modulators of Hemoglobin Beta Chain Splicing at IVS2 654 locus (AID 910);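 note: HeLa cells stably carrying EGFP split by mutant beta-globin IVS2-654 intron; per-well total GFP intensity by laser scanning cytometry after 2-day treatment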
# How it was run: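 Readout: per-well total peak green fluorescence (488 nm ex, 500–520 nm em) from objects 5–250 µm, reflecting correct splicing of an EGFP-654 reporter. Compounds were applied for 2 days at 37 °C to overnight-plated HeLa EGFP-654 cells; controls were DMSO and 500 nM IVS2-654 PNA.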
# [17] = molecular target: Cytochrome P450 2C9 (Homo sapiens) (UniProt P11712); test: qHTS Assay for Inhibitors and Substrates of Cytochrome P450 2C9 (AID 883); note: nearly all actives have a fitted effect of over 60% in size; note: potency is the fitted concentration of half-maximal effect
# How it was run: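 Luminescent read-out of deoxyluciferin hydroxylation, normalized to 57uM sulphaphenazole (AC100). Reaction: 10nM enzyme, 100uM Luciferin-H (equal to KM), 25mM KPO4, 10 min compound preincubation, then 60 min with NADPH regeneration, both at 37C.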
# [18] = molecular target: Cytochrome P450 2D6 (Homo sapiens) (UniProt P10635); test: qHTS Assay for Inhibitors and Substrates of Cytochrome P450 2D6 (AID 891);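 note: luciferin methyl ether substrate demethylated by CYP2D6 with NADPH regeneration; nearly all actives have a fitted effect of over 60% in size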
# How it was run: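 Human CYP2D6 (5 nM) with 30 uM Luciferin-ME EGE (at Km) in 100 mM KPO4, compound preincubated 10 min, then NADPH regeneration system for 60 min at room temperature. Luciferin read by luminescence; normalized to 1.43 uM quinidine.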
# [19] = qHTS Assay for Identification of Small Molecule Agonists for Hypoxia Response Element Signaling Pathway (AID 914; active = well fitted activation curve with a large enough effect in the signal ratio, with a control signal flat, not every such curve was filed as active; the % refers to the signal ratio); settings: ME-180 (cervical carcinoma) HRE-bla reporter, beta-lactamase ratio, CoCl2, 17 h; active compounds read high
# How it was run: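 qHTS titration; ME-180 HRE-bla cells; EC50 CoCl2 co-treatment, 17 h at 37 degrees Celsius; CCF4 dye, ex 405nm, em 460nm and 530nm; %Activity from ratio; AC50.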
# [20] = molecular target: Cytochrome P450 3A4 (Homo sapiens) (UniProt P08684); test: qHTS Assay for Activators of Cytochrome P450 3A4 (AID 885); note: nearly all actives have a fitted effect of over 65% in size
# How it was run: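 Steps: enzyme/substrate mix dispensed; compound added, 10 min RT; NADPH regeneration solution added, 60 min RT; luciferin detection buffer stops reaction; 20 min later luminescence measured.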
# Sequence of Cytochrome P450 2C9 (Homo sapiens) (P11712 whole entry, looked up): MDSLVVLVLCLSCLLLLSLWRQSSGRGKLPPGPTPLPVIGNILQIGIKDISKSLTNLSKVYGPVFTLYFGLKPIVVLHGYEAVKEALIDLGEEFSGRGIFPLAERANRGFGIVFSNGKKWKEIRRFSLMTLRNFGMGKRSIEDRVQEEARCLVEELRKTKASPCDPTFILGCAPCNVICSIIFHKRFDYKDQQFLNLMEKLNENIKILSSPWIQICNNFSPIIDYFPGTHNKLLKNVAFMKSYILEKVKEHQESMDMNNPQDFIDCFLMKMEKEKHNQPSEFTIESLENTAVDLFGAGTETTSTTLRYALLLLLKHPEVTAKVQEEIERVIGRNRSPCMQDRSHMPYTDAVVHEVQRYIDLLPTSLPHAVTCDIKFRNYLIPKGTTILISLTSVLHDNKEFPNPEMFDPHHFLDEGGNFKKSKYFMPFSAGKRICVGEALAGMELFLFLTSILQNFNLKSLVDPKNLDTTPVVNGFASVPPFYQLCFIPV
# Sequence of Guanine nucleotide-binding protein G(i) subunit alpha-1 (Homo sapiens) (P63096 whole entry, looked up): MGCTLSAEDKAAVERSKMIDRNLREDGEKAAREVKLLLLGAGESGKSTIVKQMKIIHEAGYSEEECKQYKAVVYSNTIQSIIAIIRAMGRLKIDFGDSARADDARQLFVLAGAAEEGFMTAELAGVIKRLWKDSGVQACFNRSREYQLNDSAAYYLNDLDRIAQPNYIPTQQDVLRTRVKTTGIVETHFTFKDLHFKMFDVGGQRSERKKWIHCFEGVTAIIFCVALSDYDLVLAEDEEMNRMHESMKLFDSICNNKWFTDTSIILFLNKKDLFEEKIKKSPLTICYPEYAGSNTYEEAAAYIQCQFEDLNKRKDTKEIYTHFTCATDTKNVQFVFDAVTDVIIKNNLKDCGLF
# Sequence of 3',5'-cyclic-AMP phosphodiesterase 4B (Homo sapiens) (Q07343 whole entry, looked up): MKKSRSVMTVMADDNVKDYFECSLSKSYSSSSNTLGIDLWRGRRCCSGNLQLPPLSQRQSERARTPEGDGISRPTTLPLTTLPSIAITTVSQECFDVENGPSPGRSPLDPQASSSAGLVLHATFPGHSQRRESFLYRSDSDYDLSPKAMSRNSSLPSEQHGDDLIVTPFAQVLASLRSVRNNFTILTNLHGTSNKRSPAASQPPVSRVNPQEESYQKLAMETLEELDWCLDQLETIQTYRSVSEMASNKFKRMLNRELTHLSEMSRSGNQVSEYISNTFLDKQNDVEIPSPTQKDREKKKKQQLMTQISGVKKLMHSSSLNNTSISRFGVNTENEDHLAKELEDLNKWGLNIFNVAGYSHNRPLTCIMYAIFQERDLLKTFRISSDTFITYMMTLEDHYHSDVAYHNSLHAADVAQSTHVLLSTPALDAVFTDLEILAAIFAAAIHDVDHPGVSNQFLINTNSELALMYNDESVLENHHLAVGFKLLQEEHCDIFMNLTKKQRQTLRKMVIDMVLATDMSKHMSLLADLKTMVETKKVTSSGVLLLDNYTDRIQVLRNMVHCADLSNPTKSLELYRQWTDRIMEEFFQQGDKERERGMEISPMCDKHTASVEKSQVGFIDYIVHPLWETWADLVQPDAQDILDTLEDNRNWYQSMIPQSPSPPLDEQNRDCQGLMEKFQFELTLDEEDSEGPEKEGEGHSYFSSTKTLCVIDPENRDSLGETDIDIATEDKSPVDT
# Sequence of Cytochrome P450 3A4 (Homo sapiens) (P08684 whole entry, looked up): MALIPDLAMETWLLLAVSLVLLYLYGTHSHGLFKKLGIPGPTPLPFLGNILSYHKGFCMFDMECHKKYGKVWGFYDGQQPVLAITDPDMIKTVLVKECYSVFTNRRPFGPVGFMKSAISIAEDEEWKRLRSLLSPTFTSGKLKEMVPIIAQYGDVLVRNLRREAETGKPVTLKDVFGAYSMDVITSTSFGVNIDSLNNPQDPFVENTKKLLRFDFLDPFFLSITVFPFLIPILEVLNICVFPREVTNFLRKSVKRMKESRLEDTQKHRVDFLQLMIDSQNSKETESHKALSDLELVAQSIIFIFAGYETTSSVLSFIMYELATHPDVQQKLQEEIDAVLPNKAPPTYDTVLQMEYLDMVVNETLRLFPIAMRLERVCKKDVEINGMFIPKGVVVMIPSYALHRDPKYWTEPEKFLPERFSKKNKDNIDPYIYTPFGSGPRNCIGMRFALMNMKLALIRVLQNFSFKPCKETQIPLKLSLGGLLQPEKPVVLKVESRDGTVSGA
# Sequence of Cytochrome P450 2D6 (Homo sapiens) (P10635 whole entry, looked up): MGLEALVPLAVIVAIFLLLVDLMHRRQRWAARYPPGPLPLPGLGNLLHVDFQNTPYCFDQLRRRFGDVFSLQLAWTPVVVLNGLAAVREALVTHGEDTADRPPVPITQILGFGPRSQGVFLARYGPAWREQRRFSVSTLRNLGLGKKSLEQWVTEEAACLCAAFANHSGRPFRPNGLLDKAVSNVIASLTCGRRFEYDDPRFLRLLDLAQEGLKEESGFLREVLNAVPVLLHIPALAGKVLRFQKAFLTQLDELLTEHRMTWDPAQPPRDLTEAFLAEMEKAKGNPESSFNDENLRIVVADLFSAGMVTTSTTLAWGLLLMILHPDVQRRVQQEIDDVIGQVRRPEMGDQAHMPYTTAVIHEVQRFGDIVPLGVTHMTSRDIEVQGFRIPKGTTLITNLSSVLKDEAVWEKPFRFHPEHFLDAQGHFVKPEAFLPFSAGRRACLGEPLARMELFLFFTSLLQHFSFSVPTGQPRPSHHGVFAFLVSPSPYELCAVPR
smiles,measurement,setting,value
Cn1c(=O)c2[nH]cnc2n(C)c1=O,Potency,[1],inactive
same,outcome,[2],inactive
same,Potency,[3],inactive
same,outcome,[4],inactive
same,outcome,[5],inactive
same,outcome,[6],inactive
same,outcome,[7],inactive
same,outcome,[8],inactive
same,Potency,[9],inactive
same,outcome,[10],inactive
same,outcome,[11],inactive
same,outcome,[12],inactive
same,outcome,[13],inactive
same,Potency,[14],inactive
same,outcome,[15],inactive
same,Potency,[16],inactive
O=C(c1ccc(OCCN2CCCCC2)cc1)c1c(-c2ccc(O)cc2)sc2cc(O)ccc12,Potency,[1],inactive
Cn1c(=O)c2c(ncn2C)n(C)c1=O,Potency,[1],inactive
same,outcome,[2],inactive
same,Potency,[3],inactive
same,outcome,[4],inactive
same,outcome,[5],inactive
same,outcome,[6],inactive
same,outcome,[7],inactive
same,outcome,[8],inactive
same,Potency,[9],inactive
same,outcome,[10],inactive
same,outcome,[11],inactive
same,outcome,[12],inactive
same,outcome,[13],inactive
same,Potency,[14],inactive
same,Potency,[17],inactive
same,outcome,[15],inactive
same,Potency,[18],inactive
same,Potency,[16],inactive
same,activation,[19],-1.38%
CCOC(=O)Nc1ccc(NCc2ccc(F)cc2)nc1N,Potency,[1],inactive
same,Potency,[14],inactive
CS(=O)(=O)Nc1ccc([N+](=O)[O-])cc1Oc1ccccc1,Potency,[1],inactive
same,Potency,[14],inactive
same,Potency,[17],10 µM (active) and 3.16 µM (active)
same,Potency,[20],inactive
same,Potency,[18],inactive
same,Potency,[16],inactive
CN(C)CCCN1c2ccccc2CCc2ccc(Cl)cc21,Potency,[1],inactive
same,Potency,[14],inactive
same,Potency,[17],inactive
same,Potency,[20],inactive
same,Potency,[16],inactive
CCC1(c2ccccc2)C(=O)NCNC1=O,Potency,[1],inactive
same,outcome,[2],inactive
same,Potency,[3],inactive
same,outcome,[4],inactive
same,outcome,[5],inactive
same,outcome,[6],inactive
same,outcome,[7],inactive
same,outcome,[8],inactive
same,Potency,[9],inactive
same,outcome,[10],inactive
same,outcome,[11],inactive
same,outcome,[12],inactive
same,outcome,[13],inactive
same,Potency,[14],inactive
same,Potency,[17],inactive
same,outcome,[15],inactive
same,Potency,[18],inactive
same,Potency,[16],inactive
CCOC(=O)c1ncn2c1CN(C)C(=O)c1cc(F)ccc1-2,Potency,[17],inactive
COc1cc2nc(N3CCN(C(=O)c4ccco4)CC3)nc(N)c2cc1OC,Potency,[17],inactive
CC(COc1ccccc1)N(CCCl)Cc1ccccc1 (centres undefined),outcome,[4],inactive
same,outcome,[5],inactive
same,outcome,[7],inactive
same,outcome,[8],inactive
same,outcome,[10],inactive
same,outcome,[12],inactive
same,Potency,[20],inactive
same,Potency,[16],inactive
CCCCc1oc2ccccc2c1C(=O)c1cc(I)c(OCCN(CC)CC)c(I)c1,Potency,[14],inactive
same,Potency,[16],inactive
CC(C(=O)O)c1cccc(C(=O)c2ccccc2)c1 (centres undefined),Potency,[16],inactive
O=C(Nc1ccc([N+](=O)[O-])cc1Cl)c1cc(Cl)ccc1O,Potency,[14],inactive
same,Potency,[17],631 nM (active)
same,Potency,[20],inactive
same,Potency,[16],inactive
NC(CO)C(=O)NNCc1ccc(O)c(O)c1O (centres undefined),Potency,[16],inactive
Cc1ccccc1N1C(=O)c2cc(S(N)(=O)=O)c(Cl)cc2NC1C (centres undefined),Potency,[14],inactive
same,Potency,[20],inactive
same,Potency,[16],inactive
C[C@](N)(Cc1ccc(O)c(O)c1)C(=O)O,Potency,[14],inactive
same,Potency,[20],inactive
CC(=O)OCC(CCn1cnc2cnc(N)nc21)COC(C)=O,outcome,[15],inactive
same,Potency,[16],inactive
CN1CCN2c3ccccc3Cc3ccccc3C2C1 (centres undefined),Potency,[20],inactive
same,Potency,[16],inactive
